# High-throughput results (PubChem)
# RAD52 anneal inh: inhibitors of human RAD52 DNA annealing; P43351; recombinant RAD52 DNA annealing, FRET fluorescence; inhibition, % at 18.7 µM; 360,000 tested, 0.46% active; AID 651710;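 active = every replicate showing at least 50% inhibition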
# GSIS activator: GLuc luminescence reporter in INS-1E cells, primary screen for activators of glucose-dependent secretion of insulin | INS-1E GLuc reporter insulin secretion, 2-3 h | activation, % at 16.6 µM | 370,000 tested, 0.61% active | AID 743287;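 active = lowest replicate activation of at least 40%, so every replicate reaches that level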;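 note: 0% = median of neutral control wells and 100% = median of IBMX positive control wells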
# DENV2 CPE rescue: protects cells from dengue virus 2 cytopathic effect; DENV2-infected cells, cytopathic effect rescue, plate reader; CPE inhibition, % at 9.99 µM; 350,000 tested, 1.7% active; AID 651640; in the data active = CPE inhibition above about 20%, passing the limit was not always enough; tested in BHK-21 cells;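 note: 0% = median of neutral control wells and 100% = median of positive control wells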
# RAD54 inh: RAD54 (human) branch migration inhibition; Q92698; RAD54 Holliday junction branch migration, FAM/BHQ fluorescence; inhibition, % at 10.4 µM; 360,000 tested, 0.14% active; AID 602329;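 active = mean normalized replicate activity at least 40 and at least half of replicates scoring 40 or more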;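 note: 0% = median of neutral control wells and 100% = median of positive control wells; inhibitors cause a drop in the FAM fluorescence signal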
# MLL AF4-AF9 inh: inhibitors of human MLL-AF4/AF9 interaction; P42568; AlphaScreen, biotin-AF4 peptide binding to FLAG-AF9; inhibition, % at 10 µM; 350,000 tested, 0.47% active; AID 651704;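 active = every replicate reaching a set inhibition limit, whatever the replicate mean, cut at about 25% in these data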;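 note: 0% = plate neutral control median and 100% = total signal loss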
# dFosB activator: enhances mouse delta FosB homodimer DNA binding | P13346 | purified delta FosB, TAMRA-CDK5 oligo fluorescence polarization; percent of positive-control signal above neutral wells | 340,000 tested, 0.99% active | activation, % at 25 µM;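 active = mean activation above about 17%, with every replicate also reaching it, limit read from the data, passing the limit was not always enough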
# Target sequence (P13346 whole entry, looked up): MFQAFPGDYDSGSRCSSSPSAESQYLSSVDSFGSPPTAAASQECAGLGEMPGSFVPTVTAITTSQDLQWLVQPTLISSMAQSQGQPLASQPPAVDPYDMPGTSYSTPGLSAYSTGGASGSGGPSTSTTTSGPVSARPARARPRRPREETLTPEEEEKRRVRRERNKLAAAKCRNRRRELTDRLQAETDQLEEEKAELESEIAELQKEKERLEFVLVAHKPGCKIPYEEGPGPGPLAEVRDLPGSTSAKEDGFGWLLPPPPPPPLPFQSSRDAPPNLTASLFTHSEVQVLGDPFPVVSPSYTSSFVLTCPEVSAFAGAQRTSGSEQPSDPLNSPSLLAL
# The depositor's hits bear a star; ? = inconclusive; / = no result shown. Hits are enriched below; roughly 3.1% of the tested compounds scored in any of these assays.
SMILES,RAD52 anneal inh,GSIS activator,DENV2 CPE rescue,RAD54 inh,MLL AF4-AF9 inh,dFosB activator
CCCc1cc(=O)[nH]c2nnc(SCC(=O)N3CC(C)OC(C)C3)n12 (stereo not drawn),6,55*,?,/,-8,-6
COc1ccc(NC(=O)N(C)C[C@@H]2OCCCC[C@@H](C)Oc3ccc(NC(=O)NC(C)C)cc3C(=O)N([C@@H](C)CO)C[C@H]2C)cc1,-6,-5,1,-3,-3,/
COc1ccc(N2CC(C(=O)N3CCc4ccccc43)CC2=O)cc1 (stereo not drawn),-13,66*,?,12,-2,-5
CCCC#Cc1ccc([C@H]2[C@H]3CN(CC4CC4)CCCCN3[C@H]2CO)cc1,14,5,-9,-3,6,/
Cn1cc([N+](=O)[O-])c(C(=O)Nc2ccc(Br)cn2)n1,/,1,/,-3,/,10
CCOC(=O)c1c(C)n(OCc2ccccc2)c2ccc3nonc3c12,-9,2,-1,-4,33*,1
COc1ccc(S(=O)(=O)Nc2ccc3c(c2)C(=O)N([C@H](C)CO)C[C@H](C)[C@H](CN(C)Cc2ccc(Cl)c(Cl)c2)OCCCC[C@@H](C)O3)cc1,/,4,42*,1,/,/
CCC(=O)N(C)C[C@H]1Oc2ncc(/C=C/c3ccccc3)cc2C(=O)N([C@@H](C)CO)C[C@@H]1C,6,-11,42*,-6,3,/
COc1ccccc1C(=O)Nc1ccc2c(c1)C(=O)N(C)C[C@H](OC)[C@H](C)CN(C)[C@@H](C)CO2,-2,17,-8,-6,-2,/
COc1ccc(CN(C)C[C@H]2Oc3ccc(NC(=O)Nc4ccccc4)cc3C(=O)N([C@H](C)CO)C[C@H]2C)cc1,26,-20,4,-3,-5,/
COc1ccc(C(=O)NC(=C(Cl)Cl)S(=O)(=O)c2ccc(C)cc2)cc1,-8,-6,-1,-4,-2,23*
N#Cc1cccc(-c2ccc3c(c2)[C@H]2[C@H](CCN2Cc2ccncc2)[C@H](CO)N3)c1,-65,-5,50*,-8,-2,/
Cc1cccc(OCCCN2CCC(C(O)(c3ccccc3)c3ccccc3)CC2)c1,-14,2,34*,/,/,/
Cc1noc(C)c1S(=O)(=O)Nc1ccc2c(c1)C(=O)N([C@H](C)CO)C[C@H](C)[C@H](CN(C)S(=O)(=O)c1ccc(F)cc1)OCCCC[C@H](C)O2,-72,-2,?,-9,2,/
O=C(COC(=O)c1ccc(O)cc1)Nc1ccc2c(c1)OCCO2,-4,/,-4,2,-3,-5
Cc1cccc(NC(=O)CSc2nc(C3CC3)nc3ccccc23)c1,-1,-3,-2,-6,-3,8
CC(C)NC(=O)N(C)C[C@@H]1OCc2ccccc2-c2ccccc2C(=O)N([C@H](C)CO)C[C@H]1C,-9,-3,-6,1,-1,/
Brc1ccc(-c2ncc(-c3ccccc3)cn2)cc1,/,/,/,-11,/,6
CN(C)CC#Cc1ccc([C@@H]2[C@H]3CN(CC4CC4)CCCCN3[C@H]2CO)cc1,74*,18,-8,-9,26*,/
CCN1CCN(CCCNC(=O)c2ccc3c(c2)N(Cc2ccccc2)CCS3)CC1,32,43*,5,12,17,-11
O=C(CSc1ccc2nnc(-c3ccccn3)n2n1)Nc1ccccc1,-4,-4,71*,-5,0,-6
c1ccc(CN2C[C@@H]3N[C@H](C2)C3c2ccc(-c3ccccc3)cc2)cc1 (stereo partly drawn),30,-17,2,/,15,/
CO[C@@H]1CN(C)C(=O)c2cc(NC(=O)NC(C)C)ccc2OC[C@H](C)N(Cc2ccccn2)C[C@@H]1C,-11,11,73*,1,2,/
CO[C@H]1CN(C)C(=O)c2cc(NC(=O)Nc3ccccc3Cl)ccc2OC[C@@H](C)NC[C@@H]1C,-1,7,31*,9,0,/
C[C@@H]1CCCCO[C@@H](CN(C)Cc2ccc3c(c2)OCO3)[C@@H](C)CN([C@H](C)CO)C(=O)c2cc(NS(=O)(=O)c3ccc(Cl)cc3)ccc2O1,31,-13,-6,-4,1,/
SMILES,RAD52 anneal inh,GSIS activator,DENV2 CPE rescue,RAD54 inh,MLL AF4-AF9 inh,dFosB activator
C[C@H](CO)N1C[C@H](C)[C@@H](CN(C)CC2CCCCC2)Oc2ccc(NC(=O)Nc3ccccc3)cc2C1=O,11,9,/,7,7,/
CCOc1ccc(NC(=O)c2nnn(CC(=O)Nc3ccccc3OC)c2N)cc1,/,/,/,-3,/,4
Cc1noc(C)c1NC(=O)Nc1ccc2c(c1)CC(=O)N([C@@H](C)CO)C[C@@H](C)[C@@H](CN(C)CC1CC1)O2,-9,13,3,2,-1,/
Cc1ccc2c(c1)c1c3n2CCN(C(=O)C2CC2)C3CCC1 (stereo not drawn),-20,-10,54*,-2,1,-1
COCCCNC(=O)C[C@H]1C[C@H](C(=O)N(C(C)C)C(C)C)[C@@]2(C)c3[nH]c4cc(CCC(=O)N(C)C)ccc4c3CCN2C1=O,-9,-3,37*,-5,-1,0
COc1ccc(CN(C)C[C@H]2OCCCC[C@@H](C)Oc3ccc(NS(=O)(=O)c4ccc(Cl)cc4)cc3C(=O)N([C@H](C)CO)C[C@@H]2C)cc1,50,-28,?,-5,-2,/
CC(=O)c1ccc2c3c(cc(C)c2c1)CCCC3,-12,/,25*,-4,-3,-2
COc1ccccc1CCN=C(N)NS(=O)(=O)c1ccc(F)cc1,-1,16,55*,1,2,-5
CC(=O)N1[C@@H]2c3ccc(-c4ccccc4)c(=O)n3C[C@H]1[C@H](CO)[C@H]2C(=O)N1CCCCC1,63*,1,-3,3,0,/
COc1ccc(C#Cc2ccc([C@H]3[C@H](CO)N4CCCCN(Cc5ccccc5F)C[C@@H]34)cc2)cc1,3,18,-31,29,32*,/
Nc1ccc(C(=O)OCc2csc(-c3ccccc3)n2)cc1[N+](=O)[O-],/,46*,/,/,/,-2
C[C@H]1CN([C@@H](C)CO)S(=O)(=O)c2ccc(C#Cc3ccccc3)cc2O[C@@H]1CN(C)S(=O)(=O)c1cn(C)cn1,-10,-32,34*,7,-1,/
C[C@H]1CN([C@@H](C)CO)C(=O)c2ccccc2-c2ccccc2CO[C@H]1CN(C)C(=O)c1ccc(F)cc1,6,-7,-1,-13,-2,/
CCC(=O)N(C)C[C@H]1Oc2cc(C3=CCCCC3)ccc2S(=O)(=O)N([C@H](C)CO)C[C@@H]1C,/,-1,/,/,/,/
O=C(NCC[C@H]1CC[C@@H](NC(=O)c2cccnc2)[C@H](CO)O1)Nc1ccc(F)cc1,12,5,21*,5,11,/
Cc1noc(C)c1NC(=O)N(C)C[C@H]1Oc2c(NS(=O)(=O)c3ccc(F)cc3)cccc2C(=O)N([C@@H](C)CO)C[C@@H]1C,5,7,19,-4,-1,/
Cc1noc(C)c1S(=O)(=O)N(C)C[C@H]1OCCCC[C@H](C)Oc2ccc(NC(=O)C3CCCCC3)cc2C(=O)N([C@@H](C)CO)C[C@H]1C,-26,-2,-5,-4,0,/
C[C@@H]1CCCCO[C@H](CN(C)S(C)(=O)=O)[C@@H](C)CN([C@@H](C)CO)C(=O)c2cc(NS(=O)(=O)c3ccc(F)cc3)ccc2O1,0,2,10,0,-1,/
C[C@@H]1CCCCO[C@@H](CN(C)Cc2ccccc2)[C@@H](C)CN([C@@H](C)CO)C(=O)c2cc(NS(=O)(=O)c3ccc(Cl)cc3)ccc2O1,58*,-26,3,2,3,/
Cc1ccc(-c2csc(N3CCN(c4cc5c(cc4Cl)nc(C)n5CCN4CCCCC4)CC3)n2)cc1,9,/,-13,-1,14,-3
